The results in this text go back to PubChem BioAssay (NCI).

About 83,000 compounds went through this panel and 20% of them were active in at least one assay; those are over-represented in the sample as a whole.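 Testing used 96-well plates and a 48-hour single-concentration exposure. Example: -40 means 40% of the starting cells died.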 Values without a mark were called inactive. Calls of active or inactive are those of the source. How the source made its calls: active means growth percent below 10; inactive means the rest.

This assay relates to HL-60(TB) leukemia. The assay is described as follows: NCI-60 one-dose screen, 48 h (100 = growth as untreated, 0 = no growth, -100 = all killed). The note with it: 10 µM unless noted.
Consider `O=C(N/N=C/c1ccc(Cl)cc1)c1ccc(Cc2n[nH]c(=O)c3cccnc23)cc1`, for which the growth was 100%.

Regarding `Cc1csc(C#Cc2cncc(O)c2)n1`, the growth is 110%. Take `Nc1nc(-c2cnccn2)nn1-c1nc2ccccc2s1`: the growth is 100%. With `COc1ccccc1Nc1cc(O)c2c(=O)cc(-c3ccccc3)oc2c1` the figure was -6.07% (active); with `CC(=O)OCC(OC(C)=O)C(OC(C)=O)C(OC(C)=O)C(OC(C)=O)C(/C=N/Nc1ccccc1)=N/Nc1ccccc1` (stereo not given), 59.4%; with `CN(C(=O)c1ccccc1)N(C)C(=O)c1ccccc1`, 92.8%. Then `Nc1cc2c(cc1Br)[nH]c(=O)c1ccccc12`, with 91%; and `CO[C@H]1CC(c2ccc[nH]2)=N[C@]12O[C@@H](C)C[C@@H]1CCCCCCCc3ccc([nH]3)[C@H]12`, with 17.5%; and `CC(C)=CC(=O)OCC(=O)O[C@@H]1C[C@]2(C(C)C)O[C@@]1(C)[C@@H]1CC[C@@H](C)[C@H]1[C@@H]2OC(=O)/C=C/c1ccccc1`, with 85%. Then `C=C(C)[C@@H]1CC[C@]2(C(=O)OC)CC[C@]3(C)[C@H](CC[C@@H]4[C@@]5(C)C/C(=C/c6cccc(I)c6)C(=O)C(C)(C)[C@@H]5CC[C@]43C)[C@@H]12`, with 97.6%. With `CCn1c(O)c(/C=N/NC(=O)C(C)c2ccc(CC(C)C)cc2)sc1=S` (stereo not given), the growth was -32.5% (active). As to `Cc1cccc(NC(=O)Nc2ccc(-n3cnc4cc(-c5ccc(O)cc5)ccc43)cc2)c1`, the growth was 8.69% (active). Then `CCOC(=O)C(=CNc1ccccc1[N+](=O)[O-])C(=O)OCC`, with 90.8%. Turning to `O=c1cc(-c2ccc(Cl)cc2)[nH]c2ccccc12`, the growth is 44.3%. With `COc1cc(C2=NN(C(C)=O)C(c3cc(OC)c(OC)c(OC)c3)C2)ccc1O` (stereo not given) the figure was -37.6% (active). With `Nc1ncn([C@@H]2O[C@H](CO)[C@@H](O)[C@H]2O)c(=O)n1` the figure was -2.84% (active). As to `COc1cc2c(Nc3ccc(-c4ccc(N)cc4)cc3)ncnc2c(OC)c1OC`, the growth was 11.7%. In the case of `C=C1CC2(OC1=O)C(=O)Nc1ccccc12` (stereo not given), the growth was 31.6%. Then `COc1ccc(OC)c(Nc2nc3nonc3nc2Nc2cccc(Br)c2)c1`, with -14.1% (active); and `CC(C)(C)OC(=O)CC1(O)CCCCC1`, with 106%; and `O=C1c2ccccc2NC(n2sc3ccccc3c2=O)N1c1ccccc1` (stereo not given), with 87.9%. As to `COc1cc(C2C(C(=O)c3cccs3)=C(O)C(=O)N2CCN2CCOCC2)cc(OC)c1OC` (stereo not given), the growth is 120%. Then `COc1ccc2c(c1)c(=O)oc1c(C)c(OCC(C)=O)ccc12`, with 110%. Take `CNC=O`: the growth is 89.6%. Then `COc1cc(C(=O)Nc2cc(O)c(C/C=C(\C)CCC=C(C)C)c(O)c2)cc2c1O[C@]1(C)CC[C@@H](O)C(C)(C)[C@H]1C2`, with -3.87% (active); and `O=C1Nc2ccccc2/C1=C\c1nc(-c2ccccc2)n2ccccc12`, with 85.6%.

Take `COc1cc(C2CC(c3ccc(Nc4nc(Nc5ccc(Cl)cc5)nc(Nc5ccc(Cl)cc5)n4)cc3)=NN2C(C)=O)cc(OC)c1OC` (stereo not given): the growth was 95.2%. Then `CN(C)c1ccc(C(c2ccc(O)cc2)c2ccc(N(C)C)cc2)cc1`, with 87.1%; and `COc1cc(-c2nc(-c3nc4ccccc4[nH]3)cc3c2[nH]c2ccccc23)cc(OC)c1OC`, with 44.2%. On to `COc1cc(-c2nn3c(/C=C4/C(=O)Nc5ccccc54)c(-c4ccc(C)cc4)nc3s2)cc(OC)c1OC`, for which the growth was 34.8%.

As to `OCC(O)C(O)C(O)C(/C=N/Nc1ccccc1)=N/Nc1ccccc1` (stereo not given), the growth is 98.6%.

On to `CN(C)CCCN1c2ccccc2CCc2ccc(Cl)cc21`, for which the growth was 80.2%. As to `O=C(NNC(=O)c1ccc(NC(=O)c2ccccn2)cc1)Nc1ccc([N+](=O)[O-])cc1`, the growth was 97.9%. With `OCC1OC(O)C(O)C(O)C1O` (stereo not given) the figure was 120%; with `CCOC(=O)c1cc(C(=O)c2ccc(Cl)cc2)n2ccc(-c3cc[n+](CC(=O)c4ccc(OC)cc4)cc3)cc12`, 24.9%; with `Nc1nc2c(c(-c3nc(N)nc4c3CCc3ccccc3-4)n1)CCc1ccccc1-2`, 105%. With `COC1CC2CCC(C)C(O)(O2)C(=O)C(=O)N2CCCCC2C(=O)OC(C(C)CC2CCC(O)C(OC)C2)CC(=O)C(C)C=C(C)C(O)C(OC)C(=O)C(C)CC(C)/C=C/C=C/C=C1C` (stereo not given), the growth was 86.6%.

In the case of `O=C1Nc2ccc(Cl)cc2/C1=N/c1nc(-c2ccc(F)cc2)cs1`, the growth was -36.7% (active). `C1=C2CCCC3=Cc4ccccc4OC23Oc2ccccc21`: the growth is 8.47% (active). Consider `C[n+]1ccc(CCc2c[nH]c3ccccc23)cc1`, for which the growth is 90.6%.
